In PubChem BioAssay (NCI):
Compounds without any hit were thinned out: in the full panel of roughly 83,000, 20% have a hit.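 Method: cells in 96-well plates; compound added at one concentration; 48 h incubation; percent growth measured; values under 10 scored active.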 Values without a mark were called inactive. Activity calls are given as the source filed them.

Test system: SK-MEL-2 melanoma
Assay: NCI-60 one-dose screen, 48 h (100 = growth as untreated, 0 = no growth, -100 = all killed)
Settings: 10 µM unless noted
Method: Growth inhibition of the SK-MEL-2 human tumor cell line is measured as a screen for anti-cancer activity. Cells are grown in 96 well plates and exposed to the test compound for 48 hours. Compounds are tested at a single concentration, which is 10^-5 M for most compounds. The reported endpoint is percent growth (GI% or GIPRCNT), where numbers from 0 - 100% represent growth inhibition, and numbers from -100% - 0 represent cell death. For example, a value of 40 represents 60% growth inhibition. A value of 0 means no net growth occurred over the course of the experiment. A value of -40 indicates 40% of cells at the beginning of the experiment died by the end of the experiment. A value of -100 means all cells are dead at the end of the experiment.
NCI-60 Human Tumor Cell Lines Screen was performed using the standard one-dose NCI protocol, which is described in more detail at https://dtp.cancer.gov/discovery_development/nci-60/default.htm.
Compounds with GIPRCNT values below 10 were considered active. Activity score was based on GIPRCNT using the following formula: […]
Score is 0 for GIPRCNT values of 100 or above, 50 for GIPRCNT values of 0, and 100 for GIPRCNT values of -100.

Row | Structure (SMILES) | growth
1 | C=CCn1c(SCC(=O)Nc2ccc(C(=O)/C=C/c3cc(OC)c(OC)c(OC)c3)cc2)nnc1-c1cc(-c2ccc(S(C)(=O)=O)cc2)nc2ccccc12 | 103%
2 | Nc1nnc(C(=O)c2cnc3n(c2=O)CCCCC3)s1 | 112%
3 | CC(=O)O[C@H]1CC[C@@]2(C)[C@@H](CC[C@@H]3[C@@H]2CC[C@@]2(C)[C@H]3CC[C@]2(O)C(C)=O)C1 | 117%
4 | S=c1[nH]cccc1-c1nnc2n1Nc1nc3ccc(Cl)cc3cc1CS2 | 96.1%
5 | O=CNc1cc(Cl)cc(Cl)c1 | 100%
6 | COc1cc2ncnc(Nc3ccc(C(=O)/C=C/c4ccc(C(F)(F)F)cc4F)cc3)c2cc1OC | 105%
7 | COc1cc2nc(-c3ccc(-c4nn[nH]n4)cc3)[nH]c(=O)c2cc1OC | 122%
8 | CC(=O)c1cccc(NS(=O)(=O)c2cccc(C(=O)Nc3ccc(Br)cc3)c2)c1 | 50.6% [25 µM]
9 | CCOC(=O)Oc1c(OC)cc(C(=O)O[C@@H]2C[C@@H]3CN4CCc5c([nH]c6cc(OC)ccc56)[C@H]4C[C@@H]3[C@H](C(=O)OC)[C@H]2OC)cc1OC | 105%
10 | CCN1C(=O)/C(=c2\sc3n(c2=O)NC2C(N=3)N(CC)C(=O)N2CC)c2ccccc21 (stereo not given) | 65.8%
11 | O=C1NC(=O)C(=Cc2cn(Cc3ccccn3)c3ccccc23)C(=O)N1 | 102%
12 | COc1ccc(C(=O)c2cc3c(N)c(C(=O)Nc4cccc(Cl)c4)sc3nc2C)cc1 | 39.8%
13 | COc1ccc(-c2nc(SC(C)C)nc(NNC(N)=O)c2C#N)cc1 | 92.9%
14 | CC(=O)[C@@H]1CC[C@]2(C(N)=O)CC[C@]3(C)[C@H](CC[C@@H]4[C@@]5(C)CCC(=O)C(C)(C)[C@@H]5CC[C@]43C)[C@@H]12 | 100%
15 | CN1C(=O)N(C)C2NC(N/N=C/c3ccccc3)=NC21 (stereo not given) | 108%
16 | O=c1[nH]nc(-c2ccc(Cl)cc2)cc1Cc1cccc([N+](=O)[O-])c1 | 174%
17 | COc1cccc(NC(=O)c2cccc(-c3cc(=O)c4c(OC)c(OC)c(OC)cc4o3)c2)c1 | 75.7%
18 | Clc1cc(Cl)cc(N2N=C(c3cccc(Nc4ccncc4)c3)CC2c2ccccc2)c1 (stereo not given) | 97.1%
19 | CC1(C)[C@H](O)CC[C@]2(C)[C@@H]1CC[C@@]13C[C@@H](CC[C@H]12)[C@@](O)(CO)C3 | 106%
20 | c1ccc(CCSc2ncnc3nc[nH]c23)cc1 | 53.6%

Row | Structure (SMILES) | growth
21 | COc1ccc(-c2c(-c3ccccc3)noc2N)cc1OC | 98.5%
22 | COc1cccc(/C=C2\COc3ccc(-c4ccccc4)cc3C2=O)c1 | -46.4% (active)
23 | CC(=O)c1c(-c2ccc(OC(F)(F)F)cc2)nc2ccccn12 | 81.5%
24 | COc1ccc(C(O)c2cc3c(N)c(C(=O)Nc4ccc(Cl)cc4)sc3nc2C)cc1 (stereo not given) | 37.1%
25 | CCN(CC)CCCC(C)Nc1cc(-c2cccc(OC(F)(F)F)c2)nc2ccc(N3CCCC3)cc12 (stereo not given) | -71.2% (active)
26 | COc1cc(C2CC(c3cccc(Nc4ccncc4)c3)=NN2c2ccccc2)cc(OC)c1OC (stereo not given) | 83.1%
27 | CCCCCN1C=C/C(=C\C(=O)N(C)c2ccc(Br)cc2)c2ccccc21 | 109%
28 | CCCCCCCCCCCCCCCCCCOc1ccccc1N | 86.3%
29 | O=C(CCN1CCCC1)Nc1ccc2c(Nc3ccccc3)c3ccccc3nc2c1 | 41.4%
30 | CCc1c(Nc2ccc(C)cc2)[nH]c(N)nc1=S | 103%
31 | CC(=O)OCC(=O)[C@@]1(O)CC[C@H]2[C@@H]3CC(=C(Br)Br)C4=CC(=O)CC[C@]4(C)[C@H]3C(=O)C[C@@]21C | 78.7%
32 | Cc1ccc(C2CC(c3cccc(Nc4ccncc4)c3)=NN2c2cc(Cl)cc(Cl)c2)cc1 (stereo not given) | 96.4%
33 | CC[C@H](C)[C@@H]1NC(=O)[C@H](Cc2ccc(O)cc2)N(C)C(=O)[C@H](Cc2ccccc2)NC(=O)CN(C)C(=O)[C@@H]2CCCN2C(=O)[C@@H](Cc2ccccc2)N(C)C(=O)[C@H](CC(C)C)NC1=O | -50.4% (active)
34 | CC(=O)Nc1ccc(C(=O)Nc2cc(-c3ccccc3)ccc2N)cc1 | 73.8%
35 | NC(=O)C1(N2CCCCC2)CCN(CCCC(=O)c2ccc(F)cc2)CC1 | 13.9%
36 | Cc1c([N+](=O)[O-])cc(C(C)(C)C)cc1[N+](=O)[O-] | 71.5%
37 | COc1cccc(CCC(=O)c2cc3c(N)c(C(=O)Nc4cccc(Cl)c4C)sc3nc2C)c1 | 36.5%
38 | C=C(C)[C@@H]1CC[C@]2(C(=O)NCC(=O)OC)CC[C@]3(C)[C@H](CC[C@@H]4[C@@]5(C)Cc6c([nH]c7ccccc67)C(C)(C)[C@@H]5CC[C@]43C)[C@@H]12 | 78.2%
39 | CN1CCN(CC#CCNC(=O)[C@]23CCC(C)(C)C[C@H]2C2=CC[C@@H]4[C@@]5(C)Cc6c([nH]c7ccccc67)C(C)(C)[C@@H]5CC[C@@]4(C)[C@]2(C)CC3)CC1 | 98.3%
40 | C/C(=C(/c1ccccc1)c1ccc(OCC(O)CN2CCOCC2)cc1)c1ccccc1 (stereo not given) | 98.9%
